Laboratory results taken from PubChem BioAssay (NCATS).

Experiments:
[1] = qHTS profiling of the MIPE4 collection as inhibitors of Plasmodium falciparum (3D7) proliferation (AID 743344);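 note: scaled between DMSO vehicle wells and 0.29 µM artemisinin as full inhibition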; conditions: P. falciparum 3D7 in erythrocytes, SYBR Green DNA fluorescence, 72 h; at 28.5 µM
Procedure, shortened: (§1)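 Erythrocytes infected with P. falciparum (0.3% parasitemia, 2.5% hematocrit) incubated with compounds 72 h at 37 C, 5% CO2. Lysis with saponin/Triton buffer containing SYBR Green I, overnight at room temperature in the dark; DNA fluorescence (485/535 nm) normalised to 0.29 uM artemisinin and DMSO.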

[2] = qHTS profiling of the MIPE4 collection as inhibitors of Plasmodium falciparum (DD2) proliferation (Rep 2) (AID 743346); conditions: P. falciparum Dd2 in erythrocytes, SYBR Green DNA, 72 h; at 28.5 µM
Procedure, shortened: as §1

[3] = qHTS profiling of the MIPE4 collection as inhibitors of Plasmodium falciparum (HB3) proliferation (AID 743347);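 note: plate controls were DMSO vehicle wells for no effect and artemisinin wells for full effect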; conditions: P. falciparum HB3 in erythrocytes, SYBR Green DNA, 72 h; at 28.5 µM
Procedure, shortened: as §1

[4] = qHTS profiling of the MIPE4 collection as inhibitors of Plasmodium falciparum (DD2) proliferation (AID 743345); conditions: P. falciparum Dd2 in erythrocytes, SYBR Green DNA, 72 h; at 28.5 µM unless noted
Procedure, shortened: as §1

Q: For `O=c1cccc2n1CC1CNC[C@H]2C1`, which parasite growth, % of DMSO control [1] is on record?
A: 71.3%

Q: What about the parasite growth, % of control (lower = inhibition) [2] of the same compound?
A: 53.7%

Q: What about the growth, % of control [3] of the same compound?
A: 52.1%

Q: Which parasite growth, % of DMSO control [1] does the source give for `C[C@@]12OC(=O)[C@]1([C@@H](O)[C@@H]1C=CCCC1)NC(=O)[C@H]2CCCl` here?
A: 4.78%

Q: What about the parasite growth, % of control (lower = inhibition) [2] of the same compound?
A: 10.7%

Q: What about the growth, % of control [3] of the same compound?
A: 5.21%

Q: With `CN1[C@H]2CC(O)C[C@H]1[C@H]1O[C@H]12` (some centres not stated) as the compound, how does the parasite growth, % of DMSO control [1] read?
A: 11.1%

Q: What about the parasite growth remaining, % of DMSO control (lower = more inhibition) [4] of the same compound?
A: 12.2%

Q: What about the parasite growth, % of control (lower = inhibition) [2] of the same compound?
A: 28.8%

Q: What about the growth, % of control [3] of the same compound?
A: 7.31%

Q: For `C[C@]12CCC(=O)C(O)=C1CC[C@@H]1[C@H]3CCC(=O)[C@@]3(C)CC[C@@H]12`, which parasite growth, % of DMSO control [1] is on record?
A: 77.1%

Q: What about the parasite growth, % of control (lower = inhibition) [2] of the same compound?
A: 71.5%

Q: And the growth, % of control [3]?
A: 54.8%

Q: For `C#C[C@]1(O)C=C[C@@H]2[C@@H]3CCC4=CC(=O)CC[C@@H]4[C@H]3CC[C@@]21CC`, which parasite growth, % of DMSO control [1] is on record?
A: 10.4%

Q: What about the parasite growth, % of control (lower = inhibition) [2] of the same compound?
A: 26.2%

Q: For `C=C1C[C@H]2[C@H]3CCC(=O)[C@@]3(C)CC[C@@H]2[C@@]2(C)C=CC(=O)C=C12`, which parasite growth, % of DMSO control [1] is on record?
A: 51.5%

Q: What about the parasite growth remaining, % of DMSO control (lower = more inhibition) [4] of the same compound?
A: 90.6%

Q: What about the parasite growth, % of control (lower = inhibition) [2] of the same compound?
A: 50.5%

Q: And the growth, % of control [3]?
A: 29%

Q: For `COc1ccc(CC2NCCc3cc(OC)c(OC)cc32)cc1OC` (configuration not stated), which parasite growth, % of DMSO control [1] is on record?
A: 85.9%

Q: And the parasite growth, % of control (lower = inhibition) [2]?
A: 55.8%

Q: What about the growth, % of control [3] of the same compound?
A: 90.4%

Q: With `CCNC(=O)CC1N=C(c2ccc(Cl)cc2)c2cc(OC)ccc2-n2c(C)nnc21` (configuration not stated) as the compound, how does the parasite growth, % of DMSO control [1] read?
A: 26.1%

Q: What about the parasite growth, % of control (lower = inhibition) [2] of the same compound?
A: 70.5%

Q: And the growth, % of control [3]?
A: 42.1%

Q: For `CC(C)N[C@@H]1CCn2c(=O)[nH]c3cccc(c32)[C@@H]1O`, which parasite growth, % of DMSO control [1] is on record?
A: 93.3%

Q: What about the parasite growth, % of control (lower = inhibition) [2] of the same compound?
A: 118%

Q: What about the growth, % of control [3] of the same compound?
A: 101%

Q: For `COc1ccc2c(c1)[C@]13CCCCC1C(C2)N(C)CC3` (some centres not stated), which parasite growth, % of DMSO control [1] is on record?
A: 92.5%

Q: What about the parasite growth, % of control (lower = inhibition) [2] of the same compound?
A: 52.9%

Q: Which parasite growth, % of DMSO control [1] does the source give for `C[C@]12Cc3cn[nH]c3C[C@@H]1CC[C@@H]1[C@H]2CC[C@@]2(C)[C@H]1CC[C@]2(C)O` here?
A: 52.2%

Q: And the parasite growth, % of control (lower = inhibition) [2]?
A: 54.3%

Q: Which results are given for `O=C(Nc1ccncc1)C(=O)c1cn(Cc2ccc(Cl)cc2)c2ccccc12`?
A: parasite growth, % of DMSO control [1]: 91%; parasite growth, % of control (lower = inhibition) [2]: 81.4%; growth, % of control [3]: 78.4%

Q: For `CN[C@@H]1Cc2cccc3[nH]c(=O)n(c23)C1`, which parasite growth, % of DMSO control [1] is on record?
A: 92.4%

Q: And the parasite growth remaining, % of DMSO control (lower = more inhibition) [4]?
A: 105%

Q: What about the parasite growth, % of control (lower = inhibition) [2] of the same compound?
A: 82.7%

Q: What about the growth, % of control [3] of the same compound?
A: 85.5%

Q: With `COc1cc([C@@H]2c3cc4c(cc3[C@@H](O)C3COC(=O)C32)OCO4)cc(OC)c1O` (some centres not stated) as the compound, how does the parasite growth, % of DMSO control [1] read?
A: 64.9%

Q: What about the parasite growth remaining, % of DMSO control (lower = more inhibition) [4] of the same compound?
A: 88.5%

Q: What about the parasite growth, % of control (lower = inhibition) [2] of the same compound?
A: 64.3%

Q: And the growth, % of control [3]?
A: 66.2%

Q: What does the source list for `O=C(O)CNC(=O)c1c(O)c2ccccc2n(Cc2ccccc2)c1=O`?
A: parasite growth, % of DMSO control [1]: 88%; parasite growth remaining, % of DMSO control (lower = more inhibition) [4]: 93.4%; parasite growth, % of control (lower = inhibition) [2]: 75.1%; growth, % of control [3]: 105%

Q: What does the source list for `CCN1CCN(C(=O)Cc2ccc(Nc3ncc(F)c(Nc4ccc(C(=O)Nc5ccccc5Cl)cc4)n3)cc2)CC1`?
A: parasite growth, % of DMSO control [1]: 6.35%; parasite growth, % of control (lower = inhibition) [2]: 14.2%

Q: Which results are given for `CC(N[C@H]1C[C@H]1c1ccccc1)c1ccc2c(c1)OCCO2` (some centres not stated)?
A: parasite growth, % of DMSO control [1]: 90.6%; parasite growth remaining, % of DMSO control (lower = more inhibition) [4]: 74.9%; parasite growth, % of control (lower = inhibition) [2]: 64.1%; growth, % of control [3]: 60.1%

Q: Which parasite growth, % of DMSO control [1] does the source give for `COc1ccc(N(C(=O)Oc2c(C)cccc2C)c2ccnc(Nc3ccc(N4CCN(C)CC4)cc3)n2)c(OC)c1` here?
A: 5.18%

Q: And the parasite growth, % of control (lower = inhibition) [2]?
A: 20.9%

Q: What about the growth, % of control [3] of the same compound?
A: 9.74%

Q: Which parasite growth, % of DMSO control [1] does the source give for `C[C@]12CC[C@H](O)CC1=CC[C@H]1[C@H]3CCC(=O)[C@@]3(C)CC[C@@H]12` here?
A: 72.2%

Q: And the parasite growth remaining, % of DMSO control (lower = more inhibition) [4]?
A: 97.4%

Q: And the parasite growth, % of control (lower = inhibition) [2]?
A: 108%

Q: What about the growth, % of control [3] of the same compound?
A: 98.3%

Q: Which parasite growth, % of DMSO control [1] does the source give for `COC[C@H]1OC(=O)c2coc3c2[C@@]1(C)C1=C(C3=O)[C@@H]2CC[C@H](O)[C@@]2(C)C[C@@H]1OC(C)=O` here?
A: 93.1%

Q: And the parasite growth, % of control (lower = inhibition) [2]?
A: 79.7%

Q: What about the growth, % of control [3] of the same compound?
A: 48.8%

Q: What does the source list for `C[C@@H]1O[C@@H](O[C@@H]2C=C3CC[C@@H]4[C@@H](CC[C@]5(C)[C@H](c6ccc(=O)oc6)CC[C@@]45O)[C@@]3(C)CC2)[C@H](O)[C@H](O)[C@H]1O`?
A: parasite growth, % of DMSO control [1]: 79%; parasite growth remaining, % of DMSO control (lower = more inhibition) [4]: 94.6%; parasite growth, % of control (lower = inhibition) [2]: 96.7%; growth, % of control [3]: 94.5%

Q: Which parasite growth, % of DMSO control [1] does the source give for `CC(=Cc1csc(C)n1)[C@@H]1C[C@H]2O[C@]2(C)CCC[C@H](C)[C@@H](O)[C@@H](C)C(=O)C(C)(C)[C@@H](O)CC(=O)O1` here?
A: 15.3%

Q: And the parasite growth, % of control (lower = inhibition) [2]?
A: 35.2%

Q: And the growth, % of control [3]?
A: 16.9%

Q: Which results are given for `CN1CCN(c2ccc([N+](=O)[O-])c3no[n+]([O-])c23)CC1`?
A: parasite growth, % of DMSO control [1]: 77.4%; parasite growth remaining, % of DMSO control (lower = more inhibition) [4]: 95.3%; parasite growth, % of control (lower = inhibition) [2]: 86.4%; growth, % of control [3]: 99.7%

Q: Which parasite growth, % of DMSO control [1] does the source give for `CCOC(=O)c1c(C(C#N)=CN)c2ccc(Cl)c(Cl)c2n1C` here?
A: 90%

Q: What about the parasite growth, % of control (lower = inhibition) [2] of the same compound?
A: 149%

Q: Which parasite growth, % of DMSO control [1] does the source give for `O=c1[nH]c2ccc(Cl)cc2c(N[C@@H]2CN3CCC2CC3)c1-c1nc2ccccc2[nH]1` here?
A: 5.05%

Q: And the parasite growth, % of control (lower = inhibition) [2]?
A: 8.84%

Q: And the growth, % of control [3]?
A: 2.7%

Q: With `Clc1ccccc1C(c1ccccc1)(c1ccccc1)n1cccn1` as the compound, how does the parasite growth, % of DMSO control [1] read?
A: 9.07%

Q: And the parasite growth, % of control (lower = inhibition) [2]?
A: 11.6%

Q: And the growth, % of control [3]?
A: 6.73%

Q: Which results are given for `CC=C(C)C(=O)N[C@@H](c1ccccc1)[C@@H](O)C(=O)O[C@H]1C[C@@]2(O)[C@@H](OC(=O)c3ccccc3)[C@@H]3[C@]4(OC(C)=O)CO[C@@H]4C[C@H](O)[C@@]3(C)C(=O)[C@H](OC(C)=O)C(=C1C)C2(C)C`?
A: parasite growth, % of DMSO control [1]: 4.24%; parasite growth, % of control (lower = inhibition) [2]: 15.6%; growth, % of control [3]: 6.33%

Q: What does the source list for `C1=C2CCCN[C@H]2[C@@H]2C[C@H]1[C@@H]1CCCCN1C2`?
A: parasite growth, % of DMSO control [1]: 71.7%; parasite growth, % of control (lower = inhibition) [2]: 69.3%

Q: With `CCOC(=O)c1cncn1[C@H](C)c1ccccc1` as the compound, how does the parasite growth, % of DMSO control [1] read?
A: 46.8%

Q: And the parasite growth, % of control (lower = inhibition) [2]?
A: 70.6%

Q: And the growth, % of control [3]?
A: 67.6%

Q: Which results are given for `C[C@@H]1[C@H](O)[C@@H](C)C=CC=CCCC=CC=CC=CC=C[C@H](O[C@H]2O[C@@H](C)[C@H](O)[C@@H](N)[C@@H]2O)CC2O[C@](O)(C[C@@H](O)[C@H](O)CC[C@@H](O)C[C@@H](O)C[C@@H](O)CC(=O)O[C@H]1C)C[C@H](O)[C@H]2C(=O)O`?
A: parasite growth, % of DMSO control [1]: 94.4%; parasite growth, % of control (lower = inhibition) [2]: 97.5%
